The list is not random: actives were taken first. Their share in the collection is about 7.8%.
TSHR ag: qHTS Assay for Agonists of the Thyroid Stimulating Hormone Receptor; HEK293-CNG-TSHR cells (CNG channel as cAMP sensor), membrane potential dye, cAMP; Potency, µM (highest dose often 57.1 µM), without a hit: at the highest dose activation, hits mostly activators; 73,000 tested, 0.48% active; AID 926, 2007; active = well fitted activation curve with a large enough effect in the main read-out, with a control signal flat, not every such curve was filed as active; inconclusive = small, poorly fitted or top-dose-only effect, or a change in a side signal; inactive = no such curve, though single readings can be large or run the other way; % of control where 0% means no effect;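 also: the control signal comes from parental cells without the receptor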
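HEK 293 cells stably expressing TSHR and a modified CNG channel, with CNG-only parental cells as counterscreen, were preloaded 60 min at room temperature with membrane potential dye containing 100 uM RO 20-1724. Compound exposure was 30 min, and depolarization was read as fluorescence at 590 nm.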
Bst PK mod: Pyruvate Kinase; 51,000 tested, 1.2% active; purified pyruvate kinase, luminescence ATP production; ribose 5-phosphate activator present at AC10; Potency, µM; in the data active = potency below about 11 µM; inconclusive = mostly about 12 µM to 25 µM;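 the screen sought inhibitors and activators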;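 also: scaled between full activation by ribose 5 phosphate and full inhibition by luteolin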
HEK293 cAMP cs: qHTS Assay for Agonists of the Thyroid Stimulating Hormone Receptor: Activators of Intracellular cAMP Concentrations in Parental HEK 293; 73,000 tested, 2.5% active; AID 938, 2007; parental HEK293 CNG cAMP sensor, membrane potential fluorescence; Potency, µM (doses to about 57.1 µM), without a hit: at the top dose activation, most hits filed as activators; also: % of control where 0% means no effect; nearly all actives have a fitted effect of over 55% in size
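Counterscreen for endogenous-receptor signalling: CNG-channel HEK 293 cells report cAMP rise by membrane depolarization. After 60 min dye equilibration with 100 uM RO 20-1724, compounds incubated 30 min before bottom-read fluorescence at 590 nm.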
ALOX15 inhib: qHTS Assay for Inhibitors of 15-hLO (15-human lipoxygenase); Polyunsaturated fatty acid lipoxygenase ALOX15 (Homo sapiens), P16050; purified 15hLO-1, xylenol orange hydroperoxide absorbance; 74,000 tested, 1.4% active; AID 887, 2007; Potency, µM (titrated, usually from 57.1 µM), inactives show at the highest dose activity change, negative = inhibition, most hits filed as inhibitors; also: % is scaled to controls: 0 for no effect and ±100 for the full control effect; nearly all actives have a fitted effect of over 55% in size
Target sequence (P16050 whole entry, looked up): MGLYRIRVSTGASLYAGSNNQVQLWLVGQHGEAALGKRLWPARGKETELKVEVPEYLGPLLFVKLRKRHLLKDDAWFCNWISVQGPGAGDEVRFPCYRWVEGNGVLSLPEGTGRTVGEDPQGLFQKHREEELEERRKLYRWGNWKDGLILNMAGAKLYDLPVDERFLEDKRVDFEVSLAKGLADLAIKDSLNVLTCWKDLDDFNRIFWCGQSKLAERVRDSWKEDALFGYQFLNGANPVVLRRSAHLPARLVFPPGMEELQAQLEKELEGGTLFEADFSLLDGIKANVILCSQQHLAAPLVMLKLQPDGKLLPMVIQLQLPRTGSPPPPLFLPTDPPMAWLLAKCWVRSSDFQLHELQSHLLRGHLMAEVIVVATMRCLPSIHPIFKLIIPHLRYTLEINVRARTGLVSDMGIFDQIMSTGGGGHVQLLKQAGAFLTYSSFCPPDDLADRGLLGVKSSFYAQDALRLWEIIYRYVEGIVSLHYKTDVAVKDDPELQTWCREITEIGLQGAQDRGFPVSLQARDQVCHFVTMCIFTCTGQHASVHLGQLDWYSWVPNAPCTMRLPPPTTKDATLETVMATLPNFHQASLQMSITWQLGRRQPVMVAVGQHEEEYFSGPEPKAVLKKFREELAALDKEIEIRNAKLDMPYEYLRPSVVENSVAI
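Compounds were preincubated 15 min at room temperature with 40 nM purified human enzyme (25 mM Hepes pH 7.5, 0.01% Triton X-100); 50 uM arachidonic acid reacted 6 min. Fe-xylenol orange detection, 30 min, absorbance ratio 573/405 nm.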
FLuc inh: qHTS Assay for Inhibitors of Firefly Luciferase; Luciferin 4-monooxygenase (Photinus pyralis), P08659; purified firefly luciferase, luminescence, 8 min; Potency, µM (titrated, usually from 57.1 µM), without a hit: at the highest dose activity change, negative = inhibition, hits mostly inhibitors; 72,000 tested, 2.2% active; also: % is scaled to controls: 0 for no effect and ±100 for the full control effect; nearly all actives have a fitted effect of over 40% in size
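Titration-based qHTS; buffer 50 mM imidazole pH 7.2, 50 mM KCl, 7 mM MgCl2, 10 uM ATP, 0.01% Tween 20, 0.05% BSA; luciferase/luciferin detector mix added after compound; 8 min, ambient; luminescence.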
Tau filament bind: qHTS Assay for Tau Filament Binding. Microtubule-associated protein tau (Homo sapiens), P10636. recombinant tau filaments, thioflavin S fluorescence, 15 h; filaments grown with octadecylsulfate alongside compound. Potency, µM (top dose mostly 57.1 µM), inactives show at the top dose activity change, negative = inhibition. 71,000 tested, 2% active. AID 596, 2007;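 also: % is scaled to controls: 0 for no effect and ±100 for the full control effect; actives lower thioflavin S fluorescence by blocking filaments or displacing dye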
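Recombinant tau protein (human, 1 uM final) plus 30 uM ODS in HEPES pH 7.4 with NaCl, DTT and thioflavine S. Compound present from the start; fluorescence at 510 nm after 15 h, 37 C.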
* marks the source's active call; other numbers are inactive results; i = inactive; ? = inconclusive; . = no result shown; [ ] = dose if it differs, or a comment. Unless noted, calls follow the shape of the dose curve; as a rule, active = well fitted curve in the direction sought with a large enough effect; inconclusive = small, poorly fitted or top-dose-only effect, or another doubt; inactive = no such curve, though single readings can be large; an effect the other way counts as inactive or inconclusive. Potency is read from the fitted curve at half-maximal effect.

SMILES | TSHR ag | Bst PK mod | HEK293 cAMP cs | ALOX15 inhib | FLuc inh | Tau filament bind
COc1cc(NC(=O)C2CCCCN2)ccc1OCC(C)C (stereo not drawn) | 2% | >57 | 6% | -28% | 1% | -22%
CCOc1ccccc1N1Cc2cc(C)c(C)cc2C1 | 28% | . | 24% | -25% | -3% | 7.9µM*
CCOC(=O)C1=C(C)NC(C)=C(C(=O)OCC)C1 | 12% | >57 | 14% | 10µM* | 2% | -4%
C/C(CCN1CCc2nc(-c3ccccc3)c(-c3ccccc3)cc2C1)=N\OC[C@@H](O)COCc1ccco1 | 4%[11.4 µM] | . | 10%[11.4 µM] | 5%[11.4 µM] | 2%[11.4 µM] | .
COc1cccc(Cn2c(=O)c(-c3ccc(Cl)cc3)nc3cnc(N4CCN(C)CC4)nc32)c1 | 9% | . | -14% | -7% | 2%[11.4 µM] | ?
O=C(c1cccc(F)c1)N1CCC[C@@]2(CCN(c3ccccc3)C2)C1 | 6% | . | 5% | -13% | 2%[11.4 µM] | -8%
N#CCCN1CCN(C(=S)c2ccc(-c3ccc(Cl)cc3)o2)CC1 | -6% | ? | 1% | -21% | -11% | 25µM*
C[n+]1cc2c3c(ccc2c2ccc4cc5c(cc4c21)OCO5)OCO3 | ? | . | -32%[25.6 µM] | 10µM* | 13µM* | ?
COc1ccccc1NC(=O)c1c(NC(=O)c2ccco2)sc2c1CCC2 | -1% | . | 5% | -21% | -1% | 156%
Nc1ccc(-c2cnc(-c3ccc(N)cc3)nc2)cc1 | -12% | ? | -9% | 2% | 13µM* | -7%
Cc1cccc(OCCCC(=O)Nc2ccc(N3CCOCC3)cc2)c1 | 3.2µM* | . | 13%[11.4 µM] | -4%[11.4 µM] | -1% | ?
C=CCn1c(N)c(-c2nc3ccccc3n2C)sc1=S | -20% | >57 | -26% | -8% | -1% | 16µM*
Cc1cccc(CNc2nc(-c3ccccc3CN(C)C)nc3ccccc23)c1 | ? | . | 0.79µM* | -1% | 2%[2.29 µM] | 144%
CN1C(=O)C2(Nc3ccccc3-c3nc4ccccc4n32)c2ccccc21 (stereo not drawn) | 22% | >57 | 10% | -17% | -4% | 21%
Cc1ccc(C(=O)Nc2ccncc2)o1 | -13% | >57 | 6% | 11% | -2% | -7%
Cn1c(CNc2ccccc2O)nc2ccccc21 | -11% | . | -6% | 18% | -13% | -13%
Cn1ccc2cc(NC(=O)Nc3cccnc3)ccc21 | -15% | . | -18% | 1%[25.6 µM] | 16µM* | 22%
COc1ccc(C2C3=C(CC(C)(C)CC3=O)Oc3ncn(Cc4ccco4)c(=N)c32)cc1 (stereo not drawn) | ? | >57 | -32% | -7% | 4% | 16µM*
O=C(O)C1CCCCC1C(=O)Nc1ccccn1 (stereo not drawn) | 3% | >57 | 2% | 0% | 1% | 11%
O=C(O)CC(CC(=O)O)C(=O)O | 0%[11.4 µM] | . | 23%[11.4 µM] | 1%[11.4 µM] | 1%[11.4 µM] | -8%[11.4 µM]
C=CCN1C(=O)CSC1=Nc1cccc(O)c1 | . | >57 | -4% | 3% | 8% | 6%
Cc1ccc(=O)n(-c2ccccc2)c1 | 7% | . | 7% | -10%[25.6 µM] | -2% | -29%
CCCOc1ccc(-c2nnc(-c3ccco3)o2)cc1 | ? | 3.4* | ? | -3% | 10µM* | 28%
Cc1noc(C)c1-c1ccc2ncnc(NC3CC3)c2c1 | 3% | . | 5% | -21% | -1%[2.29 µM] | 2%
c1ccc2c(c1)nc(-c1ccncc1)n1nnnc21 | -3% | 8.9* | -7% | 9% | -9% | 0%
SMILES | TSHR ag | Bst PK mod | HEK293 cAMP cs | ALOX15 inhib | FLuc inh | Tau filament bind
COCCn1c(=O)cnc2cnc(Oc3ccccc3)nc21 | 0% | . | 27% | 8% | 1%[11.4 µM] | 8%
Cc1ccc2c(c1)N(CC(=O)N(Cc1ccc3c(c1)OCO3)CC1CCCO1)C(=O)C(C)O2 (stereo not drawn) | ? | >57 | 20µM* | -3% | -1% | -11%
O=C(NC1CCCC1)c1ccc2nc(-c3ccco3)c(-c3ccco3)nc2c1 | 8%[11.4 µM] | . | 6% | 10µM* | ? | -19%
COc1ccc(CN(C(=O)c2ccco2)c2ccc(Br)cc2)cc1OC | ? | >57 | 32µM* | -2% | 0% | -4%
O=C1CCCC=C1[C@H](O)CCCCBr | 3%[11.4 µM] | . | 3%[11.4 µM] | 9%[11.4 µM] | 1%[11.4 µM] | .
Cc1ccc(CC(=O)N2CCC(c3nc4c(nnn4Cc4ccccc4)c(=O)[nH]3)CC2)cc1 | 1% | . | 8% | -4% | 2% | 65%
OCC1OC(/C=C\c2ccccc2)C=CC1Oc1ccc2c(c1)OCO2 (stereo not drawn) | ? | . | 4µM* | -6%[11.4 µM] | . | .
C=C1C(CCl)(CCl)C2(Cl)C(Cl)C(Cl)C1(Cl)C2(Cl)Cl (stereo not drawn) | 40µM* | . | 18% | -13% | . | ?
CCCC[C@@H]1C[C@H]1C(NC(=O)c1ccccc1)c1ccc(C(=O)OC)cc1 (stereo partly drawn) | ? | . | 16µM* | . | . | 6%
CNc1ncnc2c1ncn2[C@H]1C[C@@H](OP(=O)(O)O)[C@H](COP(=O)(O)O)O1 | . | . | 6% | 5% | 2% | -8%
CCn1c2ccccc2c2cc(N)ccc21 | -11% | . | -6% | -17% | -8% | 3.2µM*
COc1ccc(C)cc1NC(=O)CN1CCN(c2ccccc2F)CC1 | ? | >57 | 16µM* | -22% | 1% | 7%
COc1cc(NC(=O)c2ccc(-c3ccc(Br)cc3)o2)ccc1NC(=O)C(C)C | ? | >57 | ? | -7% | 0% | 251%
COCC(=O)Nc1ccc(Nc2ccccc2)cc1 | -4% | >57 | -4% | -8% | -3% | 7.9µM*
Cn1c(CNc2ccccc2)nc2ccccc21 | 5% | . | -13% | 6% | . | .
CCOC(=O)N1CCN(c2nc(C(F)(F)F)nc3c(C)cc(C)cc23)CC1 | ? | >57 | ? | -12% | 2% | 9%
CCOC(=O)c1ccccc1NC(=O)c1cc2sccc2n1C | ? | >57 | ? | 0% | -3% | -10%
Fc1cccc2sc(Nc3nnc(-c4ccco4)o3)nc12 | -19% | . | -2% | 7% | 25µM* | -4%
CCOC(=O)NC1(Nc2ccc(Cl)cn2)Oc2ccccc2O1 | -3% | >57 | 4% | 25µM* | -4% | 4%
NC(=O)CS(=O)C[C@H](N)C(=O)O (stereo partly drawn) | -1%[11.4 µM] | . | -3%[11.4 µM] | 26%[11.4 µM] | 3%[11.4 µM] | 6%[11.4 µM]
ClC(=Nc1cccc2ccccc12)N(c1ccccc1)c1ccccc1 | -3%[11.4 µM] | . | 4%[11.4 µM] | 2%[11.4 µM] | 1%[11.4 µM] | -8%[11.4 µM]
COC(=O)[C@@]1(C)C=C[C@@H](Cc2ccccc2)N1C(=O)c1ccccc1 | ? | . | 20µM* | -7% | . | 12%

High-throughput results from PubChem BioAssay.
